Source: PubChem BioAssay
FAS-TE inh – FAS thioesterase domain inhibitors, primary screen, biochemical, fluorescence intensity, uHTS | Fatty acid synthase (Homo sapiens), P49327 | recombinant FAS-TE, OMFH fluorogenic substrate, fluorescence endpoint | inhibition, % at 15 µM | 0.67% of 360,000 active;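 active = compounds whose normalised, plate-corrected inhibition of enzyme fluorescence in the single-dose primary screen is 50% or more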;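 also: 0% = DMSO with enzyme and 100% = substrate without enzyme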
GC-A act – GC-A stimulated cGMP production enhancers – HEK293 GC-A cells, cGMP TR-FRET, EC30 ANP, primary screen | Atrial natriuretic peptide receptor 1 (Homo sapiens), P16066 | 0% at EC30 ANP, 100% saturating ANP | activation, % at 10 µM | 0.14% of 370,000 active | AID 1671463, 2021; in the data active = activation above about 40%
GC-B act – human GC-B receptor activators, primary screen, HEK293 GC-B cells, cGMP TR-FRET, EC30 CNP. Atrial natriuretic peptide receptor 2 (Homo sapiens), P20594. 0% at EC30 CNP, 100% saturating CNP. activation, % at 10 µM. 0.11% of 370,000 active. AID 1920062, 2024;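 active = activation at 10 µM reaching about 35% in either raw or pattern-adjusted values, limit read from the data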
FAS-TE inh conf – FAS thioesterase domain inhibitors, confirmation, biochemical, fluorescence intensity, single concentration. shares compounds with FAS-TE inh. recombinant FAS-TE, OMFH fluorogenic substrate. inhibition, % at 15 µM. 45% of 2,300 active;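 active = compounds inhibiting the enzyme by at least 50% at 15 µM in any one of the replicates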;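 also: 0% = enzyme with DMSO only and 100% = wells lacking enzyme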
Numbers without * were called inactive. The list is not random: actives were taken first. Their share in the collection is about 1.4%.

CCC(c1nnnn1-c1ccc2c(c1)OCCO2)N1CCC2(CC1)C(=O)NCN2c1ccccc1 (configuration not stated) was read as FAS-TE inh 5, GC-A act -2 and GC-B act -10.
Screening O=S(=O)(c1ccc(Cl)cc1)N1Cc2ccc(Br)cc2-n2nncc2C1 returned GC-A act -9 and GC-B act -5.
`O=C1NCN(c2ccccc2)C12CCN(C(CCc1ccccc1)c1nnnn1-c1ccc3c(c1)OCCO3)CC2` (configuration not stated) gave FAS-TE inh 65*, GC-A act -1, GC-B act -15 and FAS-TE inh conf 22.
For CC[C@]12CCN(CC3(O)CC3)C(Cc3ccc(O)cc31)C2(C)C the results were GC-A act -3 and GC-B act -5.
For CN1CC[C@@H]2CN[C@H](c3ccccc3)C[C@@H]21 the results were GC-A act 0 and GC-B act 5.
Screening O=C1NCN(c2ccccc2)C12CCN(C(c1ccnc3ccccc13)c1nnnn1-c1ccc3c(c1)OCCO3)CC2 (configuration not stated) returned FAS-TE inh 14, GC-A act 1 and GC-B act 2.
`O=C1NCN(c2ccccc2)C12CCN(C(c1cccc3ccccc13)c1nnnn1C1CCCC1)CC2` (configuration not stated) gave FAS-TE inh 77*, GC-A act -5, GC-B act -7 and FAS-TE inh conf 19.
Screening Oc1ccc(O)c2c1C1(Cl)C(Cl)=C(Cl)C2(Cl)C1(Cl)Cl returned FAS-TE inh 51*, GC-A act -9, GC-B act 0 and FAS-TE inh conf 50*.
COc1ccc(C(c2nnnn2-c2ccc3c(c2)OCCO3)N2CCC3(CC2)C(=O)NCN3c2ccccc2)cc1 (configuration not stated) was read as FAS-TE inh 63*, GC-A act 3, GC-B act 0 and FAS-TE inh conf -2.
`CC(C)OC(=O)C1C(c2ccc(I)cc2)CC2CCC1N2C` (configuration not stated) gave GC-A act -21 and GC-B act -18.
O=c1oc2ccccc2c(O)c1C(c1ccc([N+](=O)[O-])cc1)c1c(O)c2ccccc2oc1=O was read as FAS-TE inh 76*, GC-A act -5, GC-B act 0 and FAS-TE inh conf 82*.
`CCN(CCCl)c1cc(CN(C)C)cc(NC(=O)c2ccc(C(=O)Nc3cc(CN(C)C)cc(N(CC)CCCl)c3)cc2)c1` gave FAS-TE inh 51*, GC-A act 0, GC-B act -3 and FAS-TE inh conf 45.
